Bioassay records: PubChem, National Center for Advancing Translational Sciences (NCATS)
LDHA inh – blocks human lactate dehydrogenase A; P00338; purified LDHA, NADH/diaphorase-resazurin fluorescence; stronger effect = lower value; activity change, % (values are at about 110 or 230 µM); 480,000 tested, 0.15% active; in the data active = activity change below about -30%; inconclusive = mostly about -25% to -30%;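 note: plate controls were DMSO wells for no effect and wells without enzyme for full effect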
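Human LDH5 at 2 nM final in Tris HCl pH 7.4 with 0.06 mM NADH and 0.2 mM pyruvate, reacted 5 minutes at room temperature. Remaining NADH coupled via diaphorase/resazurin; resorufin fluorescence read at 0 and 20 minutes, normalized to enzyme-free and DMSO wells.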
DT40 TDP1 CPT – DT40-hTDP1 cell growth loss with CPT. chicken DT40 Tdp1-/-;hTDP1 cells + 20 nM CPT, ATP luminescence, 48 h. Potency, µM (doses to about 46.2 µM), for the others: at the top dose activity change, negative = growth inhibition, usual class: inhibitors. 420,000 tested, 12% active; note: potency is the fitted concentration of half-maximal effect; nearly all actives have a fitted effect of over 55% in size
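Chicken DT40 Tdp1-/- cells stably complemented with human TDP1 were seeded at 400 cells/well in medium containing 20 nM camptothecin, exposed to pin-transferred compounds, and grown at 37 °C for at least 48 hr. Viability was read as ATP luminescence.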
RORg inh – inhibitors of mouse ROR gamma transcriptional activity | 310,000 tested, 5.4% active | Potency, µM (series often up to 53.6 µM), without a hit: top-dose activity change, negative = inhibition, most hits filed as inhibitors | Drosophila S2 Gal4-RORgamma UAS-luciferase reporter, 20 h | P51450; note: potency is the fitted concentration of half-maximal effect; nearly all actives have a fitted effect of over 60% in size
Target sequence (P51450 whole entry, looked up, the tested form may be a part): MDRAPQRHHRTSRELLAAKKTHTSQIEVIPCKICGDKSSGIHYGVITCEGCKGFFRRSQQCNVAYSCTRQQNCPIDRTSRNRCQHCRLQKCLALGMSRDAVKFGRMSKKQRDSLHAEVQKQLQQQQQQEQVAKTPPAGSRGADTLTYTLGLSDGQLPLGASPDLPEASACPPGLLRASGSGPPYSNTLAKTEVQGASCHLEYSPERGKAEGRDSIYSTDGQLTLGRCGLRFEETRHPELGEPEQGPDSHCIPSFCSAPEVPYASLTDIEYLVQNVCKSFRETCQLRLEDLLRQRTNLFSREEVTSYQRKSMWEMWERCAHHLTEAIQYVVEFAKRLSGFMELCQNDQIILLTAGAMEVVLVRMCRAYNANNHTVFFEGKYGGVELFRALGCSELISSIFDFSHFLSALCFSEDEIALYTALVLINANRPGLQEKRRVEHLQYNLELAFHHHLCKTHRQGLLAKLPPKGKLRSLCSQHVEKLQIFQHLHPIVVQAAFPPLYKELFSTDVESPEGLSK
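A Gal4/UAS one-hybrid system in insect cells: metallothionein-promoter Gal4–ROR gamma fusion plus Photinus luciferase reporter. Copper sulfate 700 uM final, 20 hr ambient incubation, luminescent detection after 10 min with reagent.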
Gal4-VP16 FLuc – counter-screen for ROR gamma inhibitors: Gal4-VP16 reporter. Potency, µM (top dose mostly 53.6 µM), for inactives: top-dose activity, negative = inhibition, hits mostly inhibitors. AID 2546. Drosophila S2 Gal4-VP16 UAS-luciferase, luminescence, 20 h. 310,000 tested, 3.5% active;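 note: Gal4-VP16 expression switched on by copper sulfate through the metallothionein promoter; potency is the fitted concentration of half-maximal effect; nearly all actives have a fitted effect of over 50% in size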
IL-1B inflam inh – inflammasome signaling inhibition, IL-1 beta readout; activity change, % at 57.5 µM; THP-1 LPS/ATP IL-1B secretion, AlphaLISA, 16 h; stronger effect = lower value; AID 743279; 360,000 tested, 4.7% active; in the data active = activity change below about -50%; inconclusive = mostly about -30% to -49%
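Secreted IL-1B measured by AlphaLISA bead assay after 16 h compound exposure of THP-1 cells; compounds (final up to 57.5 uM) added 1 h before LPS (250 ng/mL) and ATP (1.25 mM) stimulation; lower signal means less secretion.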
DT40 TDP1 no CPT – qHTS for Inhibitors of human tyrosyl-DNA phosphodiesterase 1 (TDP1): qHTS in cells in absence of CPT; Potency, µM (top dose mostly 46.2 µM), inactives show top-dose activity change, negative = growth inhibition, usual class: inhibitors; 420,000 tested, 15% active; DT40 Tdp1-/- hTDP1 cells, no CPT, ATP luminescence, 48 h; AID 686978, 2013; note: potency is the fitted concentration of half-maximal effect; nearly all actives have a fitted effect of over 55% in size
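Compound effects on proliferation are scored in DT40 Tdp1-/-;hTDP1 cells in the absence of CPT. ATP levels (CellTiter-Glo luminescence) are recorded after a ≥48 hr, 37 °C incubation.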
* hit, by the source's call; ? = inconclusive; · = no result shown; [ ] = remark or other dose. In the library only some 18% were active in any assay of this set; here they are far more common. Unless noted, calls come from the whole dose curve; as a rule, active = well fitted curve in the direction sought with a large enough effect; inconclusive = small, poorly fitted or top-dose-only effect, or another doubt; inactive = no such curve, though single readings can be large; an effect the other way counts as inactive or inconclusive. Unless noted, % is set by controls: 0 for no effect and ±100 for the full control effect.

SMILES	LDHA inh	DT40 TDP1 CPT	RORg inh	Gal4-VP16 FLuc	IL-1B inflam inh	DT40 TDP1 no CPT
COc1cc(Cl)c(C)cc1NC(=O)c1nc2ccccc2nc1N1CCCCC1	1	·	·	·	·	·
O=C(O)c1cccc2c1C(=O)c1ccc(N3CCCCC3)cc1S2(=O)=O	-12	-2%	·	·	21	-3%
CC(C)Cc1noc(CN2CCN(c3cccc(F)c3C#N)CC2)n1	4	·	·	·	·	·
COc1cccc(-c2cc(C(=O)Nc3cc(OC)c(OC)c(OC)c3)no2)c1	-6	12µM*	12%	-10%	-26	9.2µM*
CC(=O)c1ccc(NC(=O)CCCN2C(=O)/C(=C/C(C)=C/c3ccccc3)SC2=S)cc1	-5	?	11µM*	?	-66*	23µM*
C/C(=C\c1ccccc1)C(=O)Nc1ccc(C)cc1C	5	·	·	·	·	·
CC1=C(C(=O)Nc2ccc(Br)cc2)C(c2ccco2)NC(=O)N1 (stereo unspecified)	-2	23µM*	32%	2%	11	?
CC(C(=O)N(C)CC(=O)Nc1ccccc1C(F)(F)F)N1CCN(Cc2ccccc2)CC1 (stereo unspecified)	5	·	·	·	·	·
CCc1c(-c2cccc(Cl)c2)ncn1Cc1cccc(-c2ccccc2)c1	3	?	·	·	?	?
CC(NC(=O)c1ccccc1Cc1ccccc1)c1ccncc1 (stereo unspecified)	12	·	·	·	·	·
COc1cc(C2=NOC(C(=O)Nc3ccc(C)cc3)C2)cc(OC)c1OC (stereo unspecified)	1	13µM*	-15%	4%	2	11µM*
CCCN1CNc2c(c(=O)[nH]c(=S)n2CCC(C)C)C1	-2	-22%	·	·	·	?
CC(C)n1c(N2CCN(C)CC2)nc2c1c(=O)[nH]c(=O)n2C	-5	·	·	·	·	·
CS(=O)(=O)c1cccc(C(=O)Nc2ccc(N3CCOCC3)cc2)c1	-1	·	·	·	·	·
CNc1ccc(Br)cc(C(=O)/C=C/c2ccc(Cl)cc2Cl)c1=O	10	4.6µM*	?	-29%	-91*	18µM*
CN(C)C(=O)c1ccc(-c2ccc3ncnc(NCc4cccs4)c3c2)cc1	·	-28%	1%	-3%	·	-25%
Nc1ccc2nc(-c3cccnc3)[nH]c2c1	11	-1%	31%	7%	25	-23%
Cc1cccc(Cn2c(SCC(=O)Nc3ccccc3)nc3c2c(=O)[nH]c(=O)n3C)c1	-14	?	17%	18%	?	21µM*
CCCCNC(=O)C[C@@H]1C[C@@]2(C(=O)OCC)CCCC=C2N(CCc2ccc(OC)c(OC)c2)C1=O	6	1.5µM*	·	·	4	18µM*
Cc1ccc(-c2cc(-c3ccc4c(c3)NC(=O)CO4)nc3c2COc2ccccc2-3)cc1	-5	5.2µM*	·	·	·	4.1µM*
Cc1ccc(NC(=O)C2CCN(c3cnc4ccccc4n3)CC2)cc1Cl	11	·	·	·	·	·
Cc1ccc(C)c(N2CCN(C(c3ccccc3)c3nnc(-c4ccccc4F)o3)CC2)c1 (stereo unspecified)	-3	?	·	·	·	23µM*
CCc1nc(N2CCN(S(=O)(=O)c3ccc(Br)cc3)CC2)c2c(C)c(C)sc2n1	-4	?	·	·	-9	23µM*
O=[N+]([O-])c1ccc(NN=Cc2cccc(O)c2)nc1	-8	23µM*	·	·	35	?
O=C1CCC/C(=N/NC(=O)c2ccc(CSc3ccc(Cl)cc3)cc2)C1	0	·	·	·	·	·
SMILES	LDHA inh	DT40 TDP1 CPT	RORg inh	Gal4-VP16 FLuc	IL-1B inflam inh	DT40 TDP1 no CPT
CCOC(=O)N/N=C(C)/C=C/c1ccccc1	4	0.37µM*	21%[10 µM]	13%	-3	0.082µM*
c1ccc2c(c1)oc1c(N3CCN(Cc4ccc5c(c4)OCO5)CC3)ncnc12	0	23µM*	-30%	?	-27	23µM*
CC(=O)NCCNS(=O)(=O)c1cccc2cc(C)cnc12	-2	·	·	·	·	·
CN(C)CCCN(C(=O)c1ccc2c(c1)OCCO2)c1nc2ccccc2s1	-1	?	·	·	·	16µM*
N#Cc1cccc(CNCc2ccc(CN3CCCC3)cc2)c1	15	·	·	·	·	·
Cn1c(SCC(=O)c2ccc3c(c2)OCO3)nnc1C1COc2ccccc2O1 (stereo unspecified)	4	21µM*	11%	-6%	7	16µM*
CC1(C)C2CCC(C2)C1(C)NC(=O)CNC1CCCCC1 (stereo unspecified)	-17	?	35%	-3%	?	10µM*
CCN(CC(=O)Nc1ccccc1-c1ccccc1)Cc1nc2ccccc2c(=O)[nH]1	0	5.8µM*	4.5µM*	?	46	4.6µM*
COC(=O)N1CCCCC1c1cc(C(=O)Nc2ccc3c(c2)OCO3)no1 (stereo unspecified)	-6	0%	·	·	0	-25%
COc1ccc(S(=O)(=O)N(Cc2nc(-c3ccccc3)no2)C2CCCCC2)cc1	-6	16µM*	·	·	·	9.2µM*
COc1ccccc1N1CCN(Cc2cccc(OC)c2OC)CC1	0	?	-20%	3%	7	-1%
Nc1nc2c(s1)C(c1cccc(Cl)c1Cl)CC(=O)N2 (stereo unspecified)	76	·	·	·	·	·
NC(=O)[C@@H]1CC2(CC(c3cccc(NC(=O)COc4ccc(Cl)cc4)c3)=NO2)CN1C(=O)c1ccccc1 (stereo partly specified)	2	?	?	-11%	-65*	?
C=CCOc1ccc(NC(=O)c2ccc(C(C)(C)C)cc2)cc1	4	·	·	·	·	·
N#Cc1ccc(-c2cccs2)nc1SCC(=O)Nc1cccc(C(F)(F)F)c1	-2	?	·	·	·	21µM*
CCN(/N=C/C=C/c1ccccc1)c1cc(=O)n(C)c(=O)[nH]1	9	1.5µM*	3%	3%	-28	-62%
O=C(/C=C/c1ccccc1Cl)N(Cc1cccs1)C1CCS(=O)(=O)C1 (stereo unspecified)	-8	?	20%	-8%	-23	?
O=C(N/N=C/c1ccc[nH]1)c1cccc([N+](=O)[O-])c1	-7	12%	7.9µM*	10µM*	-8	3%
COc1ccc(CNc2ncnc3onc(-c4ccc(F)cc4)c23)cc1	-2	21µM*	·	·	·	29µM*
CCCC[C@@H]1C[C@H]1[C@@H](NC(=O)c1cccs1)c1ccc(Cl)cc1	-1	29µM*	?	-21%	-19	15µM*
CCCCN1CC(=O)N2[C@H]3c4ccc(OC)cc4OC[C@@H]3[C@H](c3ccccc3)[C@]2(C)C1=O	3	?	·	·	-5	23µM*
COc1ccc(OCCCCc2c(C)n[nH]c2C)cc1	-7	23µM*	·	·	-4	?
COc1ccc2[nH]c(-c3cccc(F)c3)cc(=O)c2c1	-12	0.33µM*	8%[96.6 µM]	12%[96.6 µM]	27	0.23µM*
Cc1cc(/C=N/NC(=O)c2cccc([N+](=O)[O-])c2)c(C)n1-c1ccc(Cl)cc1Cl	-3	?	1.8µM*	6.3µM*	-61*	?
Cc1nc(C)n(CC(=O)NCC2Cc3cc(-c4cccc(OC(F)(F)F)c4)ccc3O2)n1 (stereo unspecified)	·	-91%	·	·	·	0.018µM*
